# Experimental data as given in the supplement of paper PMC13380429.
# Legend:
# [1] = test system: Vero E6 infected with SARS-CoV-2; assay: morphology score (similarity to uninfected cells); higher = more like uninfected cells; conditions: 24 h
# [2] = test system: Vero E6 infected with SARS-CoV-2; assay: SARS-CoV-2 infection rate relative to infected DMSO; higher = more infection, active = 60 or less; conditions: 24 h
Compound,morphology score [1],SARS-CoV-2 infection rate [2]
Fc1ccc(C(c2ccccc2)(c2ccccc2F)n2ccnc2)cc1 (stereo unspecified) [flutrimazole] (10 µM),0.166,108% (inactive)
O=C(O)c1ccc(CN2CCC(CN[C@@H]3C[C@H]3c3ccccc3)CC2)cc1 (10 µM),0.106,98% (inactive)
CCN1CCC[C@H]1CNC(=O)c1c(OC)ccc(Br)c1OC [remoxipride] (10 µM),0.159,98.5% (inactive)
C[C@H]1C[C@@H]2[C@H]([C@@H](O)C[C@@]3(C)[C@H]2CC[C@]3(O)C(=O)CO)[C@@]2(C)C=CC(=O)C=C12 [methylprednisolone] (10 µM),-0.0624,108% (inactive)
CCOc1cc(OCC)c(C(=O)CCC(=O)O)cc1OCC [trepibutone] (10 µM),-0.0558,106% (inactive)
CNCC[C@H](Oc1cccc2ccccc12)c1cccs1 [duloxetine] (10 µM),0.747,47% (active)
CCCCC#Cc1nc(NC)c2ncn([C@@H]3O[C@H](CO)[C@@H](O)[C@H]3O)c2n1 (10 µM),0.143,96% (inactive)
C=C(C)[C@@H]1CC=C(CO)CC1 [perillyl-alcohol] (10 µM),0.0351,100% (inactive)
CN(C)C(=O)Oc1cccc([N+](C)(C)C)c1 [neostigmine] (10 µM),-0.107,112% (inactive)
CC(C)(C)c1ccc(/C=C/C(=O)Nc2ccc3c(c2)OCCO3)cc1 (10 µM),-0.068,110% (inactive)
CN[C@@H](C)C(=O)N[C@H](C(=O)N1CCC[C@H]1C(=O)Nc1snnc1-c1ccccc1)C1CCCCC1 (10 µM),-0.0857,110% (inactive)
O=C(O)[C@H](CC(=O)N1C[C@H]2CCCC[C@H]2C1)Cc1ccccc1 [mitiglinide] (10 µM),0.0871,108% (inactive)
O=C(O)c1ccc(N2N=C(Cc3ccccc3)/C(=C\c3ccc(-c4ccccc4F)o3)C2=O)cc1 (10 µM),-0.0825,115% (inactive)
